ELG1 repair inh: qHTS screen for small molecules that inhibit ELG1-dependent DNA repair in human embryonic kidney (HEK293T) cells expressing luciferase-tagged ELG1 | HEK293T ELG1-luciferase reporter, luminescence, 16 h; DNA damage induced by 5-fluorouridine | Potency, µM (series often up to 46.1 µM), hits mostly inhibitors | 330,000 tested, 2.3% active | AID 504467, 2011; note: nearly all actives have a fitted effect of over 55% in size
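Reporter activity after DNA damage by 5-fluorouridine is monitored. Compound-treated cells incubate 16 hr at 37 °C, then ONE-Glo is added for 30 min before luminescence reading.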
KB-V1 cytotox: qHTS assay for MDR1-selective chemotherapeutics: Primary screen using the drug-selected MDR subline cells KB-V1 | Potency, µM (top dose mostly 46.1 µM), usual class: cytotoxic | 400,000 tested, 3.4% active | KB-V1 MDR cells viability, CellTiter-Glo, 72 h | AID 1347076, 2019; note: nearly all actives have a fitted effect of over 60% in size
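Cytotoxicity via CellTiter-Glo luminescence after 72 h compound exposure at 37 degrees C. Cells: drug-selected KB-V1 line, DMEM phenol-red free plus 10% FBS. Compounds tested at multiple concentrations; normalized data fitted to concentration-effect curves.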
MCF10A rerep: A quantitative high throughput screen for small molecules that induce DNA re-replication in MCF 10a normal breast cells; 350,000 tested, 2.9% active; Potency, µM (titrated, usually from 46.1 µM), usual class: activators; MCF 10A DNA re-replication, Hoechst nuclear intensity, 48 h; AID 624296, 2012; note: nearly all actives have a fitted effect of over 50% in size
SW480 rereplic: A quantitative high throughput screen for small molecules that induce DNA re-replication in SW480 colon adenocarcinoma cells; Potency, µM (top dose mostly 46.1 µM), most hits filed as activators; 340,000 tested, 1.8% active; AID 624297, 2012; SW480 DNA re-replication, Hoechst DNA content imaging, 48 h; note: nearly all actives have a fitted effect of over 55% in size
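Cells (250 per well) received 23 nL compound or DMSO by pin tool and were kept 48 hr at 37 C, 5% CO2. Nuclei were then stained with Hoechst for 40 min and scanned for DNA content.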
KB-3-1 cytotox: qHTS assay for MDR1-selective chemotherapeutics: Primary screen using the parental adenocarcinoma cell KB-3-1; Potency, µM (top dose mostly 46.1 µM), usual class: cytotoxic; KB-3-1 viability, CellTiter-Glo ATP luminescence, 72 h; 400,000 tested, 1.4% active; note: nearly all actives have a fitted effect of over 60% in size
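Using CellTiter-Glo luminescence, growth of non-resistant KB-3-1 adenocarcinoma cells is assessed 72 h after pin-tool compound addition at 37 °C. Normalized responses across the concentration series yield fitted curves.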
Of the large screens only hits and unclear results are named; the others gave an inactive call. Compounds with a hit are over-represented: about 8.1% of the library has one in this group of screens. Calls come from the whole dose curve; as a rule, active = well fitted curve in the direction sought with a large enough effect; inconclusive = small, poorly fitted or top-dose-only effect, or another doubt; inactive = no such curve, though single readings can be large; an effect the other way counts as inactive or inconclusive.

Cc1ccc(NC(=O)c2oc3ccccc3c2COC(C)C)cc1S(=O)(=O)N1CCOCC1	ELG1 repair inh 18.3µM, KB-V1 cytotox inconclusive, MCF10A rerep inconclusive, KB-3-1 cytotox inconclusive
COc1cccc(CC(=O)OCc2csc(CC(=O)Nc3ccccc3C)n2)c1	none
Cc1ccc(-c2c(C(=O)NCc3ccccc3)oc(=O)c3ccccc23)cc1	KB-V1 cytotox inconclusive
C=CCn1c(SCn2nnc3ccccc3c2=O)nnc1-c1ccc(F)cc1	none
O=C1C=C(Nc2ccc(Cl)cc2)CC(c2ccc(Cl)cc2)C1 (stereo unspecified)	ELG1 repair inh inconclusive, KB-V1 cytotox 23µM
Oc1c(N=NC(=S)Nc2ccccc2F)c2ccccc2n1Cc1cccc(Cl)c1	ELG1 repair inh inconclusive, KB-3-1 cytotox 6.5µM
CC(=O)c1c(C)[nH]c(C(=O)CN2CCN(S(=O)(=O)c3ccc(C(C)C)cc3)CC2)c1C	ELG1 repair inh inconclusive, KB-3-1 cytotox inconclusive
CCN(CC)CCN(C(=O)c1ccc(S(=O)(=O)N(C)C2CCCCC2)cc1)c1nc2c(C)cccc2s1	KB-V1 cytotox inconclusive, MCF10A rerep inconclusive, KB-3-1 cytotox inconclusive
Cc1nn(Cc2ccccc2)c(Cl)c1C(=O)OCc1nnc(-c2ccc(Cl)cc2)o1	none
CCOc1ccc(S(=O)(=O)Nc2nc3ccccc3nc2Nc2ccc(N3CCOCC3)cc2)cc1	MCF10A rerep inconclusive
O=C(COc1ccccc1Cl)NCCNC(=O)c1cnccn1	none
Cc1ccccc1Nc1ncnc2[nH]ncc12	none (no result: ELG1 repair inh)
CCN(CC)CCNc1ncnc2c1[nH]c1ccc(OC)cc12	none (no result: KB-V1 cytotox, MCF10A rerep, SW480 rereplic, KB-3-1 cytotox)
CC(=O)Nc1ccc(OCC(=O)NC(C)c2ccc(F)cc2)cc1 (stereo unspecified)	KB-V1 cytotox inconclusive
CCCCCCSc1ccc(-c2nc3ccc(C)cn3c2NCc2ccccc2)cc1OC	ELG1 repair inh inconclusive, KB-V1 cytotox inconclusive, SW480 rereplic inconclusive, KB-3-1 cytotox inconclusive
O=C(C1=C(Nc2ccccc2)c2ccccc2S(=O)(=O)N1)c1ccccc1	ELG1 repair inh 16µM, MCF10A rerep inconclusive
Cc1cc[n+](CCC2CCCCC2)cc1	KB-3-1 cytotox 21µM (no result: ELG1 repair inh, MCF10A rerep, SW480 rereplic)
Cc1csc(NC(=O)c2ccc(Cn3nc(C)c(Br)c3C)o2)n1	ELG1 repair inh 9.2µM, KB-V1 cytotox 2.6µM, MCF10A rerep inconclusive, KB-3-1 cytotox inconclusive
C/C(CC(=O)Nc1ccccc1F)=N\NC(=O)Cc1ccc(Cl)cc1	MCF10A rerep inconclusive
Cc1nn(Cc2ccccc2Cl)c2sc(C(=O)Nc3nccs3)cc12	none
NS(=O)(=O)c1ccc(CCNC(=O)C2CCN(S(=O)(=O)c3c(Cl)cccc3Cl)CC2)cc1	KB-V1 cytotox inconclusive
Cc1scc(C(=O)N2CCN(S(C)(=O)=O)CC2)c1-c1ccccc1	KB-V1 cytotox 23µM
CCCc1cc(-c2[nH]ncc2-c2ccc(C(=O)OCC)o2)c(O)cc1O	ELG1 repair inh inconclusive, KB-V1 cytotox inconclusive
CCN1CCN(c2ccc(S(=O)(=O)N3CCOCC3)cc2NC(=O)c2ccc(C)cc2C)CC1	none
CN(Cc1c(F)cccc1Cl)c1nnnn1-c1ccccc1	KB-V1 cytotox 21µM
CCOc1ccc2nc(SCC(=O)NC3CCCCC3)[nH]c2c1	KB-V1 cytotox 16µM
CC(=O)Oc1c(Br)cc(N(C(C)=O)S(=O)(=O)c2ccccc2)c2ccccc12	ELG1 repair inh 23µM, KB-V1 cytotox inconclusive, MCF10A rerep 16µM, SW480 rereplic inconclusive, KB-3-1 cytotox inconclusive
O=C(CCCn1c(=S)[nH]c2cc3c(cc2c1=O)OCO3)N1CCN(C2CCCCC2)CC1	none
Cc1ccc(NC(=O)CN2C(=O)COc3ccc(C)cc32)nc1	KB-V1 cytotox 15µM
C=C(C)C1CC=C(C)/C(=N/NC(=O)COc2ccc(C)cc2)C1 (stereo unspecified)	none
N#CC(C#N)=C(Nc1ccc(F)cc1)SCc1cccc(Br)c1	ELG1 repair inh inconclusive, KB-V1 cytotox 9.2µM, MCF10A rerep 3.3µM, SW480 rereplic inconclusive, KB-3-1 cytotox 10µM
COc1ccc(C(=O)Nc2ccc3[nH]ccc3c2)cc1	KB-V1 cytotox 16.4µM, MCF10A rerep inconclusive, SW480 rereplic inconclusive, KB-3-1 cytotox 16.4µM (no result: ELG1 repair inh)
CC(=O)Nc1ccc2c(CSc3nnc(-c4cccnc4)n3-c3ccc(C)cc3C)cc(=O)oc2c1	ELG1 repair inh 9.2µM
COc1cc(C2c3cc4c(cc3OC(NCCc3ccccc3)C2C)OCO4)cc(OC)c1OC (stereo unspecified)	KB-V1 cytotox 2.9µM, MCF10A rerep 1µM, SW480 rereplic 1µM, KB-3-1 cytotox 4.1µM (no result: ELG1 repair inh)
COCCn1nnnc1C(c1ccc(Cl)cc1)N1CCSCC1 (stereo unspecified)	MCF10A rerep inconclusive
O=C(CNS(=O)(=O)c1ccc(F)c(Cl)c1)N1CCCCCC1	none
Clc1ccc(CO/N=C/c2c(-c3ccccc3)nc3n2CCS3)c(Cl)c1	KB-V1 cytotox 14.6µM, MCF10A rerep inconclusive
COc1cc(/C=C/C(=O)N2CCN(CC(=O)N3CCCC3)CC2)cc(OC)c1OC	none (no result: ELG1 repair inh, KB-V1 cytotox, KB-3-1 cytotox)
CCCc1ccc(NC(C)C(=O)Nc2ccc(S(=O)(=O)N3CCOCC3)cc2)cc1 (stereo unspecified)	none
CCOc1[nH]n(-c2ccccc2)c(=O)c1C=Nc1ccccc1	ELG1 repair inh inconclusive, KB-V1 cytotox inconclusive, MCF10A rerep 23.1µM, SW480 rereplic inconclusive
C[C@@H]1CCCCO[C@H](CN(C)C)[C@H](C)CN([C@@H](C)CO)C(=O)c2cc(NC(=O)Nc3ccc(C(F)(F)F)cc3)ccc2O1	none (no result: ELG1 repair inh, MCF10A rerep, SW480 rereplic)
CC1CC(=O)N(CC(=O)NCc2ccc3c(c2)OCO3)c2ccccc2S1 (stereo unspecified)	KB-V1 cytotox 21µM
COc1ccc(NC(=O)NNC(=O)c2cc(C3CC3)nc3ccccc23)c(OC)c1	ELG1 repair inh 13µM
COc1ccccc1Cn1c(=S)[nH]c2cc(C(=O)N3CCCC(C)C3)ccc2c1=O (stereo unspecified)	KB-3-1 cytotox 20.6µM (no result: ELG1 repair inh, MCF10A rerep, SW480 rereplic)
O=C(NC(=S)Nc1cccc(S(=O)(=O)NC2=NCCC2)c1)c1cc(-c2ccco2)nc2ccccc12	ELG1 repair inh inconclusive, MCF10A rerep inconclusive, SW480 rereplic 9.2µM, KB-3-1 cytotox 6.5µM
